Assay results as given in PMC7819943, “Rice protein-binding microarrays: a tool to detect cis-acting elements near promoter regions in rice”.
In all, about 35,000 sequences were measured (“fluorescence intensity (a.u.)”: median about 10,000, highest 2% from about 52,000 on). The sample holds the highest values, similar sequences and a random draw of the others, so the mix is not that of the screen.

Biological target: T1, OsWOX13 (Oryza sativa, UniProt Q5QMM3 1-267)
T1 sequence: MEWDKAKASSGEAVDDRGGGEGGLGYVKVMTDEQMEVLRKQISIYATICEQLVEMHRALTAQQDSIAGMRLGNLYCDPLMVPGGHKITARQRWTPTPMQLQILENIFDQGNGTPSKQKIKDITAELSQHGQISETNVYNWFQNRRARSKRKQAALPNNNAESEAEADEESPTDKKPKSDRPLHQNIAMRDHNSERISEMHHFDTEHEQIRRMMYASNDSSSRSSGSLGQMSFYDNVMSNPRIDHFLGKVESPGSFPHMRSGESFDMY
Assay: protein-binding microarray (RPBM); PBS, 2% BSA, 51.3 ng/ul salmon testes DNA, 50 uM zinc acetate, 200 nM TF, 25 C, 1 h; high values mean tight binding
Settings: protein: recombinant; tags: N-terminal polyhistidine and DsRed monomer fusion (pET32a); label: CyDye5-dUTP incorporated in the synthesized complementary strand; 3' TTTTT single-stranded linker to array surface; dsDNA, one strand shown
Summary of the method: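 An Axon 4000B scanner gave the binding signal as per-feature fluorescence intensity in arbitrary units. This followed washing of a custom Agilent array that had been incubated for 1 h at 25 °C with 200 nM protein in PBS, 2% BSA, salmon testes DNA and 50 µM zinc acetate. The proteins were transcription factors fused at the N-terminus to polyhistidine and DsRed, expressed in E. coli BL21-CodonPlus and purified on Ni–NTA.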

Row | Sequence | binding signal
1 | ATATAATTACAATACAATCGTAGTGTAATTACACTGTAACCGGAGTCACCTAGTGCAG | 14800 fluorescence intensity (a.u.)
2 | CGATGATTGTAATCTCATTGAACAGATGATCCTTCAGGATCGGAGTCACCTAGTGCAG | 52400 fluorescence intensity (a.u.)
3 | CTTCTGATAACAACTGATTAGAAACTATGTTAATTTGATGCGGAGTCACCTAGTGCAG | 31100 fluorescence intensity (a.u.)
4 | TGGATTAATTTCTCCTCTTCTCTTCCTCCCGTTTATAATACGGAGTCACCTAGTGCAG | 6370 fluorescence intensity (a.u.)
5 | ATTTGTCTAGTACTCCTAATTGGTACATCGACGATCTGCGCGGAGTCACCTAGTGCAG | 6670 fluorescence intensity (a.u.)
6 | AATTAACAATTTACCAAATTATTAGTTATCAACACTAATTCGGAGTCACCTAGTGCAG | 11300 fluorescence intensity (a.u.)
7 | GCTAATCATAGACTAATTAGACTCAAAAGATTAGTCTCGCCGGAGTCACCTAGTGCAG | 52800 fluorescence intensity (a.u.)
8 | TCAGCTTATTGACTTATATGATTTATAAGCCAATGGATTTCGGAGTCACCTAGTGCAG | 11100 fluorescence intensity (a.u.)
9 | TTCGCTTTGATGGACGGCTCAGATCGGCTCCTAATCCATCCGGAGTCACCTAGTGCAG | 3310 fluorescence intensity (a.u.)
10 | GTGCTGTGATTGGCCGCGCGGGATTTCCTGGGCGGGCGGGCGGAGTCACCTAGTGCAG | 22600 fluorescence intensity (a.u.)
11 | ATTGATTTAATGAAAATAATTTAATATTATAAATATTACTCGGAGTCACCTAGTGCAG | 35700 fluorescence intensity (a.u.)
12 | ACATCATTGACATAATATGATTTAACAACAAACAATTTAGCGGAGTCACCTAGTGCAG | 34800 fluorescence intensity (a.u.)
13 | TATAATTGATCTTTGTAGTTATTTTGTTGCATACATAAGACGGAGTCACCTAGTGCAG | 29100 fluorescence intensity (a.u.)
14 | CGTACCAGCTGATTGATGGTGTCACTCACCAAATGTTCTTCGGAGTCACCTAGTGCAG | 34300 fluorescence intensity (a.u.)
15 | CTCTAATGAATGTGCATGTTATGTTTCCAAATCTCACTAGCGGAGTCACCTAGTGCAG | 3850 fluorescence intensity (a.u.)
16 | TGATTGGTAATCAATCAATTATTATCATATACTCGCACTGCGGAGTCACCTAGTGCAG | 62300 fluorescence intensity (a.u.)
17 | TTCTAATCAAGCTTTCTGGTTAATTTCTCTATGAATTTAACGGAGTCACCTAGTGCAG | 5250 fluorescence intensity (a.u.)
18 | CAAAATTGGCTCCTCACCCTTGTGCAGATGCAGCCTTCTTCGGAGTCACCTAGTGCAG | 13700 fluorescence intensity (a.u.)
19 | CCAAATTAAGTGGAAATTAATTTGCAAGCTGAGAACGATGCGGAGTCACCTAGTGCAG | 55000 fluorescence intensity (a.u.)
20 | GCATCGGAATTTTGGATGTGATTGCCTGCATCGGATGGATCGGAGTCACCTAGTGCAG | 18200 fluorescence intensity (a.u.)
21 | TAATAATTTGGGGAGCTTAATTGCTATCCAGTGATATATACGGAGTCACCTAGTGCAG | 11100 fluorescence intensity (a.u.)
22 | ATTAATTAATTAGTCGGCCAACCTAGCTGTTGACTGGGAACGGAGTCACCTAGTGCAG | 55900 fluorescence intensity (a.u.)
23 | TATGGTTAATTATGTATTTATCGACAACGGGATGTTCGTACGGAGTCACCTAGTGCAG | 15000 fluorescence intensity (a.u.)

Row | Sequence | binding signal
24 | ATGTTCTTAGATTGATTAAGATTGTCAATTGATTACTCCACGGAGTCACCTAGTGCAG | 60500 fluorescence intensity (a.u.)
25 | TTCAAATTTAATGCAAAGATTAAGTTGATGAGAAACGACGCGGAGTCACCTAGTGCAG | 6640 fluorescence intensity (a.u.)
26 | AAAATTATATAATTATAATTTATTTTATTGCAACTTGATTCGGAGTCACCTAGTGCAG | 27000 fluorescence intensity (a.u.)
27 | AATATGATTGCTTTGTGGGTGTATGGTTCATTTTCAATGGCGGAGTCACCTAGTGCAG | 47700 fluorescence intensity (a.u.)
28 | ATTAATCGCTAATTAGGATAATTAATCACTAATTAGTATTCGGAGTCACCTAGTGCAG | 43700 fluorescence intensity (a.u.)
29 | CCACTTTTAGATTTGACAATTAACTATTTGTCACTTTTAGCGGAGTCACCTAGTGCAG | 23600 fluorescence intensity (a.u.)
30 | TTAACATGTAATCAATTAAATACTAATTATTATAAACGTGCGGAGTCACCTAGTGCAG | 53100 fluorescence intensity (a.u.)
31 | TTATATTAATTGGCTATTAGATTAGCTATAGATAAATTGGCGGAGTCACCTAGTGCAG | 60400 fluorescence intensity (a.u.)
32 | TAGATTGATCGGACTAACCACCCCATTTTACACCATTTGCCGGAGTCACCTAGTGCAG | 20900 fluorescence intensity (a.u.)
33 | TCCAGTCCAATCAGCCCACCATAATTTGGGCCGGAATAAGCGGAGTCACCTAGTGCAG | 17600 fluorescence intensity (a.u.)
34 | CTTCAATAATTAATTTATATTGTACTAATATGTTTGTAAACGGAGTCACCTAGTGCAG | 17900 fluorescence intensity (a.u.)
35 | ATGATTGATCCATGAATCCCATTATCCATCATCCTCGAGTCGGAGTCACCTAGTGCAG | 63300 fluorescence intensity (a.u.)
36 | ACTATTATATTGATCAATTGATTACATAATTCACGTGTCGCGGAGTCACCTAGTGCAG | 43700 fluorescence intensity (a.u.)
37 | AACATGGAGAATATGCTAATTAGTAAAACATGTTGAAGTGCGGAGTCACCTAGTGCAG | 3290 fluorescence intensity (a.u.)
38 | ATAATAATTGATAGGTAACCATGATTATCGATAAAACCATCGGAGTCACCTAGTGCAG | 59000 fluorescence intensity (a.u.)
39 | AAACTTGATGGAATTCTTTAAATGTTCGATTGCTGGAGAGCGGAGTCACCTAGTGCAG | 16700 fluorescence intensity (a.u.)
40 | CACAGACACATTTGGTTAATTACATACCTTGTACACTTCACGGAGTCACCTAGTGCAG | 6260 fluorescence intensity (a.u.)
41 | ACCAAATTAATTTATTAAACATAAAATTGAATATATTTTGCGGAGTCACCTAGTGCAG | 46500 fluorescence intensity (a.u.)
42 | GGCGTTAATCACGTGATGGGCATGGATAGTGATTTAGATTCGGAGTCACCTAGTGCAG | 13900 fluorescence intensity (a.u.)
43 | CAATACATAACAGACAAATTATCAAAATAGATTAAAGTTTCGGAGTCACCTAGTGCAG | 4710 fluorescence intensity (a.u.)
44 | CCCCAAATCCCACTCCAATCACCACCGCTTCTTCTCCTCCCGGAGTCACCTAGTGCAG | 6580 fluorescence intensity (a.u.)
45 | AAGTCTAATTAATTCATAATTAGCACATGTTTACTGTAGCCGGAGTCACCTAGTGCAG | 53800 fluorescence intensity (a.u.)
46 | AATACTTGCAAATTAGCTAACTAGTTCTCCTAATTGAGCCCGGAGTCACCTAGTGCAG | 9350 fluorescence intensity (a.u.)
